Results on 42 sequences are retold here after PMC7819943, “Rice protein-binding microarrays: a tool to detect cis-acting elements near promoter regions in rice”.

Over roughly 35,000 sequences, “fluorescence intensity (a.u.)” has its median near 10,000; the highest 2% begin near 52,000. Shown is part of a subset that was picked to be rich in the highest values.

The target of this assay is T1, OsWOX13 (Oryza sativa, UniProt Q5QMM3 1-267).
T1 sequence: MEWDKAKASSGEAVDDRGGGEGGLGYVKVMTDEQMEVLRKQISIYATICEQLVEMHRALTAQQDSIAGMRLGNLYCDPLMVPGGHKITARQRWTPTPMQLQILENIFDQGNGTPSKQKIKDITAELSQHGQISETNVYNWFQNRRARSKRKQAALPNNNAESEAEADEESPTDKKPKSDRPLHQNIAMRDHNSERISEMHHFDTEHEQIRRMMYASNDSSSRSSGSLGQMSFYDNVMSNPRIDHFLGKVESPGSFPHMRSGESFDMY
Nature of the assay: protein-binding microarray (RPBM); PBS, 2% BSA, 51.3 ng/ul salmon testes DNA, 50 uM zinc acetate, 200 nM TF, 25 C, 1 h; high values mean tight binding. The following applies: protein: recombinant; tags: N-terminal polyhistidine and DsRed monomer fusion (pET32a); label: CyDye5-dUTP incorporated in the synthesized complementary strand; 3' TTTTT single-stranded linker to array surface; dsDNA, one strand shown. The essentials: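 Transcription factors were made in E. coli BL21-CodonPlus as N-terminal fusions to a polyhistidine tag and DsRed, then purified on Ni–NTA. After primer extension with Cy5-dUTP and blocking with 2% BSA, a custom Agilent array was exposed for 1 h at 25 °C to 200 nM protein in PBS, 2% BSA, salmon testes DNA and 50 µM zinc acetate. Washed arrays were scanned on an Axon 4000B, and the binding signal is per-feature fluorescence intensity in arbitrary units.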
In the case of “ACTATGCCAATTAAAATAAATCAATACAATAGGTATGATTCGGAGTCACCTAGTGCAG”, the binding signal was 9790 fluorescence intensity (a.u.).

As for “TACAACAAATCAATAATACTCAATTTCCATGTAGTTTGATCGGAGTCACCTAGTGCAG”, the binding signal was 7890 fluorescence intensity (a.u.).

Turning to “TTGATAGTAAATCAAACATTAATAAAGGCCTGTTCACTTTCGGAGTCACCTAGTGCAG”, the binding signal is 8860 fluorescence intensity (a.u.).

For “CCAGATTGAGCTGTTGCGCACCACCATCCTGACCAGCTGCCGGAGTCACCTAGTGCAG”, the binding signal was 17400 fluorescence intensity (a.u.).

Consider “ATGACAGCAATTCCGATATCTAATAAGATTGAAAATATTGCGGAGTCACCTAGTGCAG”, for which the binding signal is 14800 fluorescence intensity (a.u.).

In the case of “CCAAATGATATAATCATGGCACATGGAGTACTGCTTAAGACGGAGTCACCTAGTGCAG”, the binding signal is 9170 fluorescence intensity (a.u.).

As for “CTAAAATTGGAGACGTCACTACAAACGTACGCACTCTTTGCGGAGTCACCTAGTGCAG”, the binding signal is 6760 fluorescence intensity (a.u.).

On to “TAGAATAAATTGATTTAATTAAATGTAACATTAAATATATCGGAGTCACCTAGTGCAG”, for which the binding signal was 10100 fluorescence intensity (a.u.).

Consider “TAAGATAAATTAATTGGTAACCTTGTATGTCCATAAGGGTCGGAGTCACCTAGTGCAG”, for which the binding signal is 45400 fluorescence intensity (a.u.).

For “ATTAAAACTTAATTAAATATACTAATAGCTTTCTCATTTTCGGAGTCACCTAGTGCAG”, the binding signal was 7350 fluorescence intensity (a.u.).

“AGATAATTTAATTGTTAACCATGTATGGCTGTAAGGGTATCGGAGTCACCTAGTGCAG”: the binding signal was 43900 fluorescence intensity (a.u.).

On to “AGTAAATTGGTGTATGATTAGATTAACATGTTAAATGTATCGGAGTCACCTAGTGCAG”, for which the binding signal is 53500 fluorescence intensity (a.u.).

Turning to “AAAATTGAAATTTTCAACATTAAATTTGGATTAGATTTTGCGGAGTCACCTAGTGCAG”, the binding signal was 19200 fluorescence intensity (a.u.).

Turning to “CGGCGTTAATTGTCCTTCGATCCATTATTACAGAAACACTCGGAGTCACCTAGTGCAG”, the binding signal is 15400 fluorescence intensity (a.u.).

For the sequence “GTACATTTTAATGATTATATTATGATGATGAAAATTGTATCGGAGTCACCTAGTGCAG”, the binding signal was 15300 fluorescence intensity (a.u.).

Take “GAAATAGATTAATTATAGCTAAAACATTTTCTCGACCTTGCGGAGTCACCTAGTGCAG”: the binding signal is 52800 fluorescence intensity (a.u.).

Take “TTTAATTGGTTAAATGAACTATGTAATGTTATAATTATATCGGAGTCACCTAGTGCAG”: the binding signal is 33200 fluorescence intensity (a.u.).

As for “ATGAGATAAATTGATTGTTAACCATGTATGTCTCTAAGGTCGGAGTCACCTAGTGCAG”, the binding signal was 56400 fluorescence intensity (a.u.).

In the case of “GATTAATTAATTATTATCCATTGTACACTTCGAAAATTGGCGGAGTCACCTAGTGCAG”, the binding signal is 60500 fluorescence intensity (a.u.).

On to “GGGGATAATTTTGTAGCTCGATGACAAGTTGATTTGGTGTCGGAGTCACCTAGTGCAG”, for which the binding signal was 19200 fluorescence intensity (a.u.).

In the case of “ATCGAATTGAGGGAGATAAATTGATCTTGTTTTAATAATTCGGAGTCACCTAGTGCAG”, the binding signal is 3450 fluorescence intensity (a.u.).

With “CTTTAATTACCACCCGATCTCACCAACAAGCGGGGCAGCTCGGAGTCACCTAGTGCAG”, the binding signal was 20400 fluorescence intensity (a.u.).

“AAACGATTGATCACAATCCACGCATCGTGCCTCTCTCGCCCGGAGTCACCTAGTGCAG”: the binding signal was 14300 fluorescence intensity (a.u.).

As for “GTCTCGTAATTTTCTGTTGAACTATGTAATTGATTTCTTTCGGAGTCACCTAGTGCAG”, the binding signal is 10500 fluorescence intensity (a.u.).

As for “TGCCACTCAAGTACAATTATTCCCATTAATTCGCTCCATTCGGAGTCACCTAGTGCAG”, the binding signal is 5600 fluorescence intensity (a.u.).

As to “ACTTAATTGGATAGATAAATTTAAGTTATATTTAATATGGCGGAGTCACCTAGTGCAG”, the binding signal was 64900 fluorescence intensity (a.u.).

Take “AGTAATAAATTGATTGTATGTTATCTGGTGGTCTGAAACTCGGAGTCACCTAGTGCAG”: the binding signal is 57400 fluorescence intensity (a.u.).

In the case of “ATAAGTTAATTTAAATAAATGGAGTAGAATATTATGATAGCGGAGTCACCTAGTGCAG”, the binding signal was 26300 fluorescence intensity (a.u.).

Regarding “TGAATTACTCAATTGAATTGGTGTTATGTAATAAACTGCTCGGAGTCACCTAGTGCAG”, the binding signal is 5970 fluorescence intensity (a.u.).

In the case of “ATTGATTGAGAAAATAATGTTGGTGAATAAATTGTTATATCGGAGTCACCTAGTGCAG”, the binding signal was 40700 fluorescence intensity (a.u.).

As to “TGTGATGTATTTGATTTATGATGTATTTATTTGTGTGTATCGGAGTCACCTAGTGCAG”, the binding signal is 20700 fluorescence intensity (a.u.).

As for “CCGGGGATTGATTTGCCGAGTGTATTATTGATCGTATGATCGGAGTCACCTAGTGCAG”, the binding signal is 53500 fluorescence intensity (a.u.).

As for “AGCTCTATAATTTTACAATTTAAAATTATATTATATAAAGCGGAGTCACCTAGTGCAG”, the binding signal is 20400 fluorescence intensity (a.u.).

Consider “GCATGACAAATGGCGTTAATTAGTCCACAAATAATATATACGGAGTCACCTAGTGCAG”, for which the binding signal is 3210 fluorescence intensity (a.u.).

On to “TTATGATATATTGATCGTAGGATTGGGATTGGGATCCTATCGGAGTCACCTAGTGCAG”, for which the binding signal was 15800 fluorescence intensity (a.u.).

Consider “AATTTAATTAATGACAAATATAATTAGCTCTCTATCCAGGCGGAGTCACCTAGTGCAG”, for which the binding signal is 55500 fluorescence intensity (a.u.).

With “CAAATATATTATAAAATTGCATTTAATAAAACTTATTTGGCGGAGTCACCTAGTGCAG”, the binding signal was 3450 fluorescence intensity (a.u.).

On to “GCATGTTGATTATACCAGTAAGTTTCACGCACGCACACCGCGGAGTCACCTAGTGCAG”, for which the binding signal is 13000 fluorescence intensity (a.u.).

On to “ACATGTTAATTTTAACATTGACTAATAGTAAGTAGTGAGCCGGAGTCACCTAGTGCAG”, for which the binding signal was 25000 fluorescence intensity (a.u.).

For “AAAGGGATGAGATTGAAGCAATTCCCGTGACTAGAAAACGCGGAGTCACCTAGTGCAG”, the binding signal was 3320 fluorescence intensity (a.u.).

In the case of “AAATTTAAATTTGAAGTTGATTTTAAGATATTTTCAACGTCGGAGTCACCTAGTGCAG”, the binding signal was 21000 fluorescence intensity (a.u.).

Consider “TTAGTTTATACTCAATTAATCATTCGCTAATGGCTTACCTCGGAGTCACCTAGTGCAG”, for which the binding signal is 5920 fluorescence intensity (a.u.).
